Screens: PubChem BioAssay, The Scripps Research Institute Molecular Screening Center
Rin1-Abl PPI inh – inhibitors of human Rin1-Abl protein interaction. P00519+Q13671. TR-FRET Rin1/Abl binding, biochemical. inhibition, % at 7.35 µM. hit rate 0.4% among 360,000; in the data active means inhibition above about 5%, passing the limit was not always enough
PAFAH1B2 inh – PAFAH1B2 (human) inhibition; recombinant PAFAH1B2, FP-rhodamine activity probe, fluorescence polarization; inhibition, % at 3.39 µM; hit rate 1.2% among 340,000; AID 492953;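 active means inhibition above the mean of all tested compounds plus 3 SD, cut at about 24% in these data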
Target sequence (P68402 whole entry, looked up): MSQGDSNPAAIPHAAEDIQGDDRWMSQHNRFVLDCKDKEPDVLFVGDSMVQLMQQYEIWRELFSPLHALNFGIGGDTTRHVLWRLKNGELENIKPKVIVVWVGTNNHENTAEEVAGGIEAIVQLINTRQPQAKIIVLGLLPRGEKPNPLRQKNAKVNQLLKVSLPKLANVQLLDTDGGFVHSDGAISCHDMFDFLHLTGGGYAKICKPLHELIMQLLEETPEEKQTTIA
E coli Lon inh – E. coli protease La inhibition; P0A9M0; purified E. coli Lon protease, fluorescence polarization; inhibition, % at 7.94 µM; hit rate 0.42% among 360,000; AID 602123; in the data active means inhibition above about 13%, passing the limit was not always enough
PAFAH2 inh – inhibitors of human PAFAH2; hit rate 0.99% among 340,000; AID 492956; inhibition, % at 3.39 µM; recombinant PAFAH2, FP-rhodamine activity probe, fluorescence polarization; Q99487;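 active means inhibition above the mean over all tested compounds plus 3 SD, cut at about 30% in these data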;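 further: inhibitors block probe labeling of enzyme so polarization drops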
pPAFAH FP inh – pPAFAH (human) enzyme inhibition; recombinant pPAFAH, FP-rhodamine probe fluorescence polarization; Q13093; inhibition, % at 3.39 µM; hit rate 1.5% among 330,000;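 active means inhibition above the mean inhibition across the screen plus 3 SD, cut at about 25% in these data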;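 further: inhibitors block binding of the rhodamine activity-based probe so polarization drops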
PAFAH1B3 inh – PAFAH1B3 (human) inhibition. hit rate 0.28% among 340,000. inhibition, % at 3.39 µM. Q15102. recombinant PAFAH1B3, FP-rhodamine probe, fluorescence polarization. AID 492972;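 active means inhibition above the screen-wide average of all tested compounds plus 3 SD, cut at about 25% in these data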
Hits are given with their value; n = inactive; x = no result shown. Compounds with a hit are over-represented: about 3.1% of the library has one in this group of screens.

SMILES	Rin1-Abl PPI inh	PAFAH1B2 inh	E coli Lon inh	PAFAH2 inh	pPAFAH FP inh	PAFAH1B3 inh
C=C[C@@H]1C[C@@]1(C)[C@@H](NP(=O)(c1ccccc1)c1ccccc1)c1ccccc1	n	41.2	n	n	n	n
Fc1cccc(-c2ccc3c(c2)CN(C(=S)NCCc2ccccc2)Cc2cnnn2-3)c1	n	x	n	x	x	x
CCCCC(=O)N/N=C/c1c(O)n(Cc2ccco2)c(=O)[nH]c1=O	n	n	n	n	n	n
O=C(N/N=C/c1c(O)n(C2CCCCC2)c(=S)[nH]c1=O)c1ccccc1O	n	n	n	n	31.7	n
C=CCn1c(O)c(C(CC)=Nc2ccc(N(C)C)cc2)c(=O)[nH]c1=O	n	x	n	x	34.2	x
COC(=O)C1=C(c2cccc(OCc3ccccc3)c2)C[C@@H]2CC[C@H]1N2C(=O)NCCCc1ccccc1	n	n	n	n	30.5	n
CCOC(=O)[C@]12Cc3cc(Cl)ccc3[C@H]1N(C1CCCCC1)C(=O)c1ccccc12	x	x	n	x	x	x
CC(C)CCOP(N)(=O)Oc1ccccc1Cl (stereo unspecified)	n	85.2	n	n	n	25.7
O=S(=O)(c1ccc(O)cc1)c1ccc(O)cc1	n	n	n	n	n	n
O=C(N/N=C/c1c(O)n(Cc2ccco2)c(=O)[nH]c1=O)c1ccccc1O	n	n	n	34.6	29.6	n
O=S(=O)(c1ccc(Cl)cc1)c1ccc(Cl)cc1	n	66.1	n	n	n	n
C[C@H](CO)N1C[C@H](C)[C@H](CN(C)C(=O)Oc2ccccc2)OCc2cnnn2CCCC1=O	n	x	n	x	x	x
Cc1c(C(=O)O)cc(-c2ccccc2)n1Cc1ccccc1	n	28.5	n	n	n	n
NP(=O)(OCCCc1ccccc1)Oc1ccc(Cl)cc1 (stereo unspecified)	n	94.9	n	n	n	n
CCC(C)c1cnc(CC(C)C)c(=O)n1O (stereo unspecified)	n	x	n	x	x	x
CCC(C)c1ccc(N2C(=O)NC(=O)/C(=C/c3cccn3CCOc3ccc(C)cc3)C2=O)cc1 (stereo unspecified)	n	n	n	n	27.8	n
CC(C)(C)c1ccc(S(=O)(=O)N2CC3CC(C2)c2cccc(=O)n2C3)cc1 (stereo unspecified)	n	25.9	n	n	n	n
NP(=O)(OCCCc1ccccc1)c1ccccc1 (stereo unspecified)	n	n	n	n	n	n
COc1ccc(S(=O)(=O)N2CC3CC(C2)c2cccc(=O)n2C3)cc1 (stereo unspecified)	n	n	n	n	n	n
CCC(=O)c1cn(Cc2ccccc2)c2ccccc12	n	n	n	n	n	n
CCOC(=O)[C@]12Cc3ccc4ccccc4c3[C@H]1N(Cc1ccccc1)C(=O)c1ccccc12	x	x	n	x	x	x
CN1/C(=C\C=C2C(=O)NC(=S)NC2=O)C(C)(C)c2ccccc21	n	68.2	n	37.9	x	n
Cc1ccc(OP2(=O)Nc3cc(C)c(C)cc3S2)cc1 (stereo unspecified)	n	n	n	n	x	n
O=C(NCC1=C(c2ccc3ccccc3c2)C[C@@H]2CC[C@H]1N2Cc1ccco1)c1ccc([N+](=O)[O-])cc1	n	x	n	x	x	x
C=CCn1c(O)c(C(CC)=Nc2ccc3c(c2)CCC3)c(=O)[nH]c1=O	n	n	n	n	n	n
SMILES	Rin1-Abl PPI inh	PAFAH1B2 inh	E coli Lon inh	PAFAH2 inh	pPAFAH FP inh	PAFAH1B3 inh
O=C(c1ccc(N2CCCCCC2)c([N+](=O)[O-])c1)N1CCC2(CC1)OCCO2	n	n	n	n	33.1	n
CC(C)CCOP(N)(=O)Oc1ccccc1 (stereo unspecified)	n	n	n	n	n	n
CC(C)CN1Cc2cc(-c3cccc(F)c3)ccc2-n2nncc2C1	n	x	n	x	x	x
NP(=O)(OCCCc1ccccc1)Oc1ccccc1Cl (stereo unspecified)	n	92.4	n	66.9	n	44.6
CN[C@H]1C[C@H]2O[C@@](C)([C@H]1OC)n1c3ccccc3c3c4c(c5c6ccccc6n2c5c31)C(=O)NC4	x	x	x	x	40.5	x
O=C(c1ccco1)c1cn(Cc2ccccc2)c2ccccc12	n	n	n	n	29.9	n
COC(=O)[C@]1(C)C[C@H]1[C@H](NP(=O)(c1ccccc1)c1ccccc1)c1ccccc1	n	n	n	n	n	n
NP(=O)(OCC(F)(F)F)Oc1ccccc1 (stereo unspecified)	n	n	n	n	n	n
CC1(C)OC(c2ccccc2)=C/C(=C/C=C2C(=O)NC(=S)NC2=O)O1	x	x	x	x	n	x
